# According to article PMC12136788:
# Residue numbers refer to the chain shown, from its start. Over roughly 5,800 sequences, “enrichment r” has its median near 0.54; the highest 2% begin near 16. What follows is part of a selection rich in the highest values, with near analogues and random picks from the rest.
# B1: chr1:173734013:173734119:+|CDS|ENSG00000076321|unk|FALSE|unique (ssRNA)
# RNA: GGGAGUUCUACAGUCCGACGAUCCAUUGACGAGAGGGCUAUGGAAUUACUGAUUGACUUUGCGUAUACCUCCCAGAUAACAGUAGAAGAGGGCAAUGUUCAGACUCUUCUGCCAGCUGCUUGCCUCCUCCAGCUGGCAGAAAUCAACAGAGGAUUGAGCAUCA
# B2: chr10:73251842:73251943:-|CDS|ENSG00000182180|msi1|FALSE|unique (ssRNA)
# RNA: GGGAGUUCUACAGUCCGACGAUCUCGGCCGUUCUACCGCAUUGUGGCUGCUCACAACAAGUGUCCCAGGGAUGGCCGUUUCGUAGAGCAGCUGGGCUCCUAUGAUCCAUUGCCCAACAGUCAUGGAGAAAAACUCGUUGCCCUCAACAGAGGAUUGAGCAUCA
# B3: chr7:44121865:44121972:-|CDS|ENSG00000106628|unk|FALSE|unique (ssRNA)
# RNA: GGGAGUUCUACAGUCCGACGAUCGUGCCAGUGGCAACCUACACCAACUCCUCACAACCCUUCCGGCUAGGAGAGCGCAGCUUUAGCCGGCAGUAUGCCCACAUUUAUGCCACCCGCCUCAUCCAAAUGAGACCCUUCCUGGAGCAACAGAGGAUUGAGCAUCA
# B4: chr6:31137533:31137950:-|three_prime_utr|ENSG00000204538|control|control|control (ssRNA)
# RNA: GGGAGUUCUACAGUCCGACGAUCGCAUCUCCAGGCACCCACGCCCUCUCCACCCUCUGAUUCCCCGUGAAUUCUUCCCAAUUUAGCCUGUCUCCUUAAACCUCUUCCUCAUUCCCUCGGUUUUAUUCUGAACCCGUAAGGUGGCAACAGAGGAUUGAGCAUCA
# B5: ENSG00000070961:be:win_301|CDS|ENSG00000070961|bound_else_gene|NA|bound_elsewhere_windowed (ssRNA)
# RNA: GGGAGUUCUACAGUCCGACGAUCUUAGUAUGGGAAGCAUUACAAGAUGUCACUUUAAUUAUAUUAGAAAUUGCAGCCAUAGUAUCAUUGGGCCUUUCUUUUUAUCAGCCUCCAGAAGGGGAUAAUGCACUUUGUGGAGAAGUUCAACAGAGGAUUGAGCAUCA
# B6: chr13:110149936:110150037:-|3pUTR|ENSG00000187498|msi1|total|mutant (ssRNA)
# RNA: GGGAGUUCUACAGUCCGACGAUCUUCUUGUAUUAUAAUUAAUUUUCUACCCCCAGAGAUAAAUGUUUGUUUAUAUCACUGUCCCGCUGUUUCAAAAUUCCGGUCCCUUGGUCUGUACAAAUAACCGCAAUGUAAAAAUGGUUUCAACAGAGGAUUGAGCAUCA
# B7: ENSG00000136451:be:win_2451|3pUTR|ENSG00000136451|bound_else_gene|NA|bound_elsewhere_windowed (ssRNA)
# RNA: GGGAGUUCUACAGUCCGACGAUCUUUAAAUUGGAAGACGCUGGAGGCACUGGGAUGUGAUAUGCCCCUCUCUCUCCCAAUCAGAGCCUGUUGAUAUUACAACAGGGACAGAUGUGUUAGUUGCUCACUAGAGUUUAUGUCUUACAACAGAGGAUUGAGCAUCA
# B8: chr1:214663888:214664008:+|3pUTR|ENSG00000117724|msi1|total|mutant (ssRNA)
# RNA: GGGAGUUCUACAGUCCGACGAUCAGGAGAAAACAAUUCCUCCGAAGUCUUAAAUAUAUUGUACUCUUCCGAUCUCCCAUGUGCCGGUAUUGAAAAAGUUUGGAAGCACUGAUCACCUGUCCGCAUUGCCAUUCCUCUACUGCACAACAGAGGAUUGAGCAUCA
# B9: chr1:214663888:214664008:+|3pUTR|ENSG00000117724|msi1|FALSE|bound_elsewhere (ssRNA)
# RNA: B8 RNA with C41U, C42A, C68U, C69A, C83U, C84A, C120U, C121A
# B10: chr6:57184343:57184440:+|3pUTR|ENSG00000112208|msi1_unk|FALSE|overlapping (ssRNA)
# RNA: GGGAGUUCUACAGUCCGACGAUCUCUUCAGUUUUGUGAAUAACAAAACUAGCAAUAUUUUAAUUAUCUAUCUAGAGAUUUUUUAGAUUGAAUUCUUGUCUUGUACUAGGAUCUAGCAUAUUUCACUAUUCUGUGGAUGAAUACCAACAGAGGAUUGAGCAUCA
# B11: chr13:110149936:110150037:-|3pUTR|ENSG00000187498|msi1|FALSE|unique (ssRNA)
# RNA: B6 RNA with C83U, C84A, C99U, C100A, C124U, C125A
# B12: chr12:89642165:89642281:-|CDS|ENSG00000070961|unk|FALSE|bound_elsewhere (ssRNA)
# RNA: GGGAGUUCUACAGUCCGACGAUCGCCAAAAACCUUUCUUCAAUUAGUAUGGGAAGCAUUACAAGAUGUCACUUUAAUUAUAUUAGAAAUUGCAGCCAUAGUAUCAUUGGGCCUUUCUUUUUAUCAGCCUCCAGAAGGGGAUAACAACAGAGGAUUGAGCAUCA
# B13: ENSG00000070961:be:win_251|CDS|ENSG00000070961|bound_else_gene|NA|bound_elsewhere_windowed (ssRNA)
# RNA: GGGAGUUCUACAGUCCGACGAUCUGUUUGGAAAGAAUUUUAUACCUCCUAAAAAGCCAAAAACCUUUCUUCAAUUAGUAUGGGAAGCAUUACAAGAUGUCACUUUAAUUAUAUUAGAAAUUGCAGCCAUAGUAUCAUUGGGCCCAACAGAGGAUUGAGCAUCA
# B14: ENSG00000136451:be:win_2551|3pUTR|ENSG00000136451|bound_else_gene|NA|bound_elsewhere_windowed (ssRNA)
# RNA: GGGAGUUCUACAGUCCGACGAUCUCACUAGAGUUUAUGUCUUAUAUUAAAUUGUAUACAGUUUUUAUUCUAACCACUAACUAGGUAGUGUAUGCCCCUUCAGAACAUGCAGAGUGUAUCUUUUUUUAAAUUUCUCCUUCCGUUCAACAGAGGAUUGAGCAUCA
# B15: chr9:76611375:76614569:-|three_prime_utr|ENSG00000106772|control|control|control (ssRNA)
# RNA: GGGAGUUCUACAGUCCGACGAUCAUGUUACCUUUUUCCACUUUGCACUACCUGGUGCCAUUCUAAAUUUCUAAGGGGAAAAAUAGAAAGUUUGUUUACUCUUAAGAUAUUUUAUGAAAUUGUGUGUACUUUCCUAUUUUGCCACAACAGAGGAUUGAGCAUCA
# B16: ENSG00000136451:be:win_2501|3pUTR|ENSG00000136451|bound_else_gene|NA|bound_elsewhere_windowed (ssRNA)
# RNA: GGGAGUUCUACAGUCCGACGAUCUCCCAAUCAGAGCCUGUUGAUAUUACAACAGGGACAGAUGUGUUAGUUGCUCACUAGAGUUUAUGUCUUAUAUUAAAUUGUAUACAGUUUUUAUUCUAACCACUAACUAGGUAGUGUAUGCAACAGAGGAUUGAGCAUCA
# Biological target: MSI1 full-length (mouse, UniProt Q61474 1-362)
# Sequence (Q61474 whole entry): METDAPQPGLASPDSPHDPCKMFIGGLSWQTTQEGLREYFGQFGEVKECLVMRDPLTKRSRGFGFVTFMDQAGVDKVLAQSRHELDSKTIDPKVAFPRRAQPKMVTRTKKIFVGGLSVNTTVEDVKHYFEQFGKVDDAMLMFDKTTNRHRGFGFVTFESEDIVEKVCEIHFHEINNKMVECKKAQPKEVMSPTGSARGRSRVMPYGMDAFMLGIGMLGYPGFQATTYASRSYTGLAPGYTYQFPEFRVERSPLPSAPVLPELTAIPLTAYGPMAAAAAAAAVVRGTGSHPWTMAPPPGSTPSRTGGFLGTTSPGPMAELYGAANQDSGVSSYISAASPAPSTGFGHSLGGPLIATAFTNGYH
# Test: nsRBNS (natural sequence RNA bind-n-seq); RBNS binding buffer (assumed for nsRBNS): 25 mM Tris pH 7.5, 150 mM KCl, 3 mM MgCl2, 0.01% Triton X-100, 500 ug/ml BSA, 20 U/ml SUPERase-In, 4 C; UNK is unkempt and MSI1 is Musashi-1; names of the RNAs are library labels; protein concentration not given here; high values mean tight binding
row,Binder,binding signal [enrichment R]
1,B1,1.23
2,B2,0.318
3,B3,0.629
4,B4,0.944
5,B5,9.77
6,B6,3.28
7,B7,1.47
8,B8,0.406
9,B9,16.4
10,B10,4.43
11,B11,30.3
12,B12,9.09
13,B13,17.2
14,B14,10.4
15,B15,1.45
16,B16,25.2
